{
  "source": "PubChem BioAssay AID1981",
  "about": "(Southern Research Specialized Biocontainment Screening …, 2009)",
  "note": "Hit rate of the full screen: of about 2,200 compounds, about 480 (22%) were called active. The rule behind the calls is not given here. Only a sample is shown. Measured potencies and affinities stand elsewhere.",
  "data": [
    {"assay": "S. Typhimurium GFP fluorescence dose response in modified counterscreen for PhoP regulon inhibitor project (AID 1981)", "details": "4 h; series mostly up to 150 µM", "values": [
      {"smiles": "OC1(c2cccc(C(F)(F)F)c2)CCN(c2ncnc3c2[nH]c2ccccc23)CC1", "outcome": "inactive"},
      {"smiles": "COc1ccc2c(c1)CC/C(=C\\Nc1ccc3c(c1)OCO3)C2=O", "outcome": "inactive"},
      {"smiles": "COc1ccc(C2C=C(c3ccc(Cl)cc3)Nc3nc(NC(C)=O)nn32)cc1", "note": "(stereo not given)", "outcome": "inactive"},
      {"smiles": "CCCSc1ncc(Cl)c(C(=O)Nc2ccc(S(=O)(=O)N3CC(C)OC(C)C3)cc2)n1", "note": "(stereo not given)", "outcome": "inactive"},
      {"smiles": "O=C(NC1CC1)C1=NOC(CNc2ncc(C(F)(F)F)cc2Cl)C1", "note": "(stereo not given)", "outcome": "inactive"},
      {"smiles": "O=C(NCc1cccnc1)c1cc2ccccc2oc1=O", "outcome": "inactive"},
      {"smiles": "CC(=O)N1N=C(c2ccco2)CC1c1ccc(Br)cc1", "note": "(stereo not given)", "outcome": "inactive"},
      {"smiles": "O=C1NC(=O)C(=C2CCCCCC2)S1", "outcome": "inactive"},
      {"smiles": "Cc1ccc(-c2csc(N=C(N)N)n2)cc1", "outcome": "inactive"},
      {"smiles": "c1ccc(OCCCN2CCCC2)cc1", "outcome": "inactive"},
      {"smiles": "Clc1ccc(OCCN2CCN(c3ncnc4sccc34)CC2)cc1", "outcome": "inactive"},
      {"smiles": "COc1ccc(Br)cc1C(=O)NCc1cccnc1", "outcome": "inactive"},
      {"smiles": "Clc1ccccc1OCCn1ccnc1", "outcome": "inactive"},
      {"smiles": "NC(=O)N1OCC2COc3ccc4ccccc4c3C21", "note": "(stereo not given)", "outcome": "inactive"},
      {"smiles": "Cc1ccccc1CS(=O)(=O)c1snnc1C", "outcome": "inactive"},
      {"smiles": "O=C(CNC(=O)c1ccco1)OCC(=O)c1ccc2c(c1)CCCC2", "outcome": "inactive"},
      {"smiles": "Fc1ccc(-c2n[nH]c(=S)n2/N=C/c2c[nH]c3ccccc23)cc1", "outcome": "inactive"},
      {"smiles": "Cc1cc(=O)[nH]c(N/N=C/c2c[nH]c3ccccc23)n1", "outcome": "inactive"},
      {"smiles": "CSc1ccc(C(=O)/C=C/c2ccc(N)cc2)cc1", "outcome": "inactive"},
      {"smiles": "O=C(O)C1CCCN1S(=O)(=O)c1ccc2[nH]c(=O)c(=O)[nH]c2c1", "note": "(stereo not given)", "outcome": "inactive"},
      {"smiles": "Cc1cc(C)c(C#N)c(SCc2cn3ccccc3n2)n1", "outcome": "inactive"},
      {"smiles": "CCS(=O)(=O)Nc1cc(C(=O)OC)ccc1C(=O)OC", "outcome": "inactive"},
      {"smiles": "Cc1ccc(-n2nnnc2SCC(=O)Nc2ncc(Cc3ccccc3Cl)s2)cc1", "outcome": "inactive"},
      {"smiles": "CCOc1cc(CNn2cnnc2)ccc1OCC(=O)NC1CCCCC1", "outcome": "inactive"},
      {"smiles": "CCN(CCO)Cc1csc2ccccc12", "outcome": "inactive"},
      {"smiles": "CCOc1ccccc1OCC(=O)Nc1ccc(S(=O)(=O)Nc2nc(C)cc(C)n2)cc1", "outcome": "inactive"},
      {"smiles": "CCOCCCNC(=S)Nc1cc(C)cc(C)c1", "outcome": "inactive"},
      {"smiles": "COc1cccc(-c2nc(-c3ccc(Br)o3)no2)c1", "outcome": "inactive"},
      {"smiles": "CCN(CC)c1ccc(/C=C(\\C#N)C(=O)NCc2ccco2)cc1", "outcome": "inactive"},
      {"smiles": "Cc1ccc(NC(=S)NCCc2ccccc2)c(C)c1", "outcome": "inactive"},
      {"smiles": "CCc1cccc(NC(=O)CCCSc2nc3ccccc3[nH]2)c1", "outcome": "inactive"},
      {"smiles": "Cc1cc(C)cc(-n2c(C)cc(C=C(C#N)C#N)c2C)c1", "outcome": "inactive"},
      {"smiles": "CCC(=O)c1ccc(OCC(O)CNCc2ccc(F)cc2)cc1", "note": "(stereo not given)", "outcome": "inactive"},
      {"smiles": "CCCc1cnc(NCCNCC(O)COc2ccc(Cl)c(Cl)c2)nc1", "note": "(stereo not given)", "outcome": "inactive"},
      {"smiles": "CC(=O)Nc1ccc(NS(=O)(=O)c2ccc3c(c2)n(C)c(=O)n3C)cc1", "outcome": "inactive"},
      {"smiles": "Cc1ccc(NC(NC(=O)c2ccccn2)C(Cl)(Cl)Cl)cc1", "note": "(stereo not given)", "outcome": "inactive"},
      {"smiles": "O=C(NCc1ccco1)c1cccc(Nc2nc3ccc(Br)cc3[nH]2)c1", "outcome": "inactive"},
      {"smiles": "Cc1ccc(C(=O)N/N=C/c2ccc([N+](=O)[O-])s2)cc1", "outcome": "inactive"},
      {"smiles": "O=C(NC(=S)N1CCN(c2c(Cl)cccc2[N+](=O)[O-])CC1)c1cccs1", "outcome": "inactive"},
      {"smiles": "COc1ccc(/C=N/NC(=O)c2ccc3c(c2)OCCO3)cc1[N+](=O)[O-]", "outcome": "inactive"},
      {"smiles": "O=C(Nc1cnn(Cc2ccc(F)cc2)c1)c1cnccn1", "outcome": "inactive"},
      {"smiles": "Cc1ccccc1-n1nnnc1Sc1nnnn1-c1ccccc1", "outcome": "inactive"},
      {"smiles": "O=C1c2ccccc2C(=O)N1CCc1csc(-c2cccc(Cl)c2)n1", "outcome": "inactive"},
      {"smiles": "O=C(COC(=O)/C=C/c1ccco1)Nc1cccc([N+](=O)[O-])c1", "outcome": "inactive"},
      {"smiles": "CCOc1ccc2c(c1)nc(SCC(=O)c1ccc(Br)s1)n2C", "outcome": "inactive"},
      {"smiles": "CC(=O)Nc1c(O)nc(SCC(=O)N2CCN(c3ccc(F)cc3)CC2)[nH]c1=O", "outcome": "inactive"},
      {"smiles": "Cc1c(Cl)cccc1NC(=O)CSCC(N)=O", "outcome": "inactive"},
      {"smiles": "CSCC[C@H](NC(=O)Nc1ccc(C)cc1)C(=O)O", "outcome": "inactive"},
      {"smiles": "N#Cc1c(N)nc(SCC(=O)NC2CCCCC2)c(C#N)c1-c1ccc(Cl)cc1", "outcome": "inactive"},
      {"smiles": "CCCCCCCCn1c2c(c(=N)c3c1CCC3)CCCC2", "outcome": "inactive"},
      {"smiles": "N=c1c2c(n(Cc3ccc(Br)cc3)c3c1CCC3)CCCC2", "outcome": "inactive"},
      {"smiles": "CCCCn1c(=N)n(CC(=O)C(C)(C)C)c2ccccc21", "outcome": "inactive"},
      {"smiles": "CCCCn1c(NCCO)nc2ccccc21", "outcome": "inactive"},
      {"smiles": "CCCCC1CCC(C(=O)Nc2ccccc2)CC1", "note": "(stereo not given)", "outcome": "inactive"},
      {"smiles": "COC(=O)C(C)N1C(=O)S/C(=C\\c2cc(C)n(-c3ccccn3)c2C)C1=O", "note": "(stereo not given)", "outcome": "inactive"},
      {"smiles": "Cc1ccc2nc(-c3ccc(Br)o3)oc(=O)c2c1", "outcome": "inactive"},
      {"smiles": "O=C1N=c2ccccc2=C1c1[nH]c(=S)[nH]c1O", "outcome": "inactive"},
      {"smiles": "O=C1c2ccccc2-c2onc3ccc(NCc4ccco4)c1c23", "outcome": "inactive"},
      {"smiles": "CCn1c(=N)n(CC(O)c2ccccc2)c2ccccc21", "note": "(stereo not given)", "outcome": "inactive"},
      {"smiles": "Cc1ccc(/C=C/c2ccc(=O)n(Cc3ccccc3Cl)n2)cc1", "outcome": "inactive"},
      {"smiles": "[O-]/[N+](=C\\c1ccncc1)c1ccccc1", "outcome": "inactive"},
      {"smiles": "CCCn1c(NCCO)nc2ccccc21", "outcome": "inactive"},
      {"smiles": "c1csc(C2Nc3cccc4cccc(c34)N2)c1", "outcome": "inactive"},
      {"smiles": "Brc1ccc(NC2=Nc3ccccc3CC2)cc1", "outcome": "inactive"},
      {"smiles": "O=C(Nc1cnn(Cc2ccc(Cl)cc2Cl)c1)c1noc2c1CCCC2", "outcome": "inactive"},
      {"smiles": "Cc1cccc(-n2c(SCC(N)=O)nc3c(c2=O)C2(CCCC2)Cc2ccccc2-3)c1", "outcome": "inactive"},
      {"smiles": "COC(=O)c1sccc1NC(=O)c1csc2c1CCCC2", "outcome": "inactive"},
      {"smiles": "Oc1ccccc1CN1CCCN(Cc2ccccc2O)C1", "outcome": "inactive"},
      {"smiles": "CC(C)Cc1oc(C(=O)O)cc1CN1CCOCC1", "outcome": "inactive"},
      {"smiles": "COc1ccc(NC(=O)CN2CCCCC2)c([N+](=O)[O-])c1", "outcome": "inactive"},
      {"smiles": "Cc1ccc(Oc2ccc3c(c2)C(=O)N(c2ccc(S(=O)(=O)Nc4nccs4)cc2)C3=O)cc1", "outcome": "inactive"},
      {"smiles": "COc1cc(OC)cc(C(=O)N[C@H](C(=O)OCC(=O)Nc2ccc(C(N)=O)cc2)C(C)C)c1", "outcome": "inactive"},
      {"smiles": "COc1ccccc1-n1c(SCc2cc(=O)oc3cc(O)ccc23)nc2ccccc2c1=O", "outcome": "inactive"},
      {"smiles": "COc1cccc(C2C3=C(Nc4[nH]n(-c5ccccc5)c(=O)c42)c2ccccc2C3=O)c1", "note": "(stereo not given)", "outcome": "inactive"},
      {"smiles": "CC(C)Oc1cccc(C(=O)NC(=S)Nc2ccccc2)c1", "outcome": "inactive"}
    ]}
  ]
}
